The values that follow come from PubChem BioAssay (NCI).

Structures are written as SMILES. About 83,000 compounds went through this panel and 20% of them were active in at least one assay; those are over-represented in the sample as a whole.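 Negative percent growth values reflect cell death: -40 means 40% of the cells present at the start died, and -100 means all died.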 Values without a mark were called inactive. Calls of active or inactive are those of the source. Rule for the calls: active = growth percent below 10; inactive = the rest.

What all share (assay): NCI-60 one-dose screen, 48 h (100 = growth as untreated, 0 = no growth, -100 = all killed)
Holding throughout (conditions): 10 µM unless noted

The test system of assay [1] is SK-MEL-2 melanoma.
Assay [2] relates to EKVX NSCLC.
The subject of assay [3] is SN12C renal.
The test system of assay [4] is UO-31 renal.
Assay [5] has as its system ACHN renal.
The subject of assay [6] is CAKI-1 renal.
Assay [7] has as its system A498 renal.
Assay [8] deals with CCRF-CEM leukemia.
For assay [9], the system named is MOLT-4 leukemia.
For assay [10], the system named is SR leukemia.
Assay [11] relates to RPMI-8226 leukemia.
In assay [12] the test system is OVCAR-8 ovarian.
Assay [13] relates to OVCAR-5 ovarian.
Assay [14] concerns OVCAR-4 ovarian.
Assay [15] has as its system SK-OV-3 ovarian.
Assay [16] relates to IGROV1 ovarian.
Assay [17] concerns OVCAR-3 ovarian.
Assay [18] has as its system HS 578T breast.
Assay [19] relates to NCI/ADR-RES ovarian.
Assay [20] has as its system TK-10 renal.

`NNC(=O)CSc1nc2scc(-c3ccccc3)c2c(=O)n1-c1ccccc1`: the growth in assay [1] is 101%; in assay [2], 103%; in [3], 101%; in assay [4], 76.2%; in assay [5], 103%; in [6], 106%. In addition, the growth in [7] is 87.4%; in assay [8], 106%; in assay [9], 96%; in assay [10] it was 83%; in [11], 109%; in assay [12] it was 123%. Further, the growth in assay [13] is 98%; in [14] it was 92.8%; in assay [15] it was 120%; in assay [16] it was 102%; in assay [17] it was 99.5%; in assay [18] it was 89.2%. In addition, the growth in assay [19] is 103%.
As for `CC(=O)Nc1ccc(/C=N/N2CCCCCC2)cc1`, the growth in assay [1] was 118%; in assay [2] it was 98.8%; in [3], 83.3%; in [4], 93.9%; in assay [5], 79.1%; in [6] it was 92.7%. Moreover, the growth in assay [7] was 108%; in assay [8] it was 106%; in assay [9], 102%; in [10] it was 96.2%; in assay [11], 116%; in [12] it was 101%. Also, the growth in assay [13] was 96.7%; in assay [14], 99.1%; in assay [15], 99.9%; in [16], 111%; in [17], 99.4%; in assay [18], 96.3%.
On to `COc1cc(/C=C/c2cc(/C=C/c3ccc(O)c(OC)c3)n(C(=O)c3ccccc3Br)n2)ccc1O`, for which the growth in assay [1] is -0.325% (active); in [2] it was 30.6%; in [3] it was 14.2%; in assay [4], 23.9%; in [5], 25.1%; in [6], -34.8% (active). In addition, the growth in [7] is 56.4%; in assay [8] it was 3.52% (active); in assay [9], -6.53% (active); in assay [10], -4.77% (active); in assay [11], 14.3%; in assay [12], 27.7%. Further, the growth in assay [13] was 84.5%; in [14], 49.8%; in [15] it was 16.6%; in [16] it was 25%; in assay [17], 12.6%; in assay [18], 3.59% (active). The growth in [19] was 28.1%.
Take `O=c1c2cc(Br)cc(Br)c2nc(-c2ccc(Cl)cc2)n1/N=C/c1cccc(F)c1`: the growth is 59.8% in assay [1]; 59.2% in assay [2]; 53.5% in assay [3]; 19.7% in assay [4]; 10.8% in assay [5]; 14.5% in assay [6]. For the same molecule, the growth is 101% in assay [7]; 48.8% in assay [8]; 64.8% in [9]; 62.7% in [10]; 29.4% in [12]; 61% in assay [13]. Also, the growth in assay [14] was -11% (active); in assay [15], 52%; in assay [16], 33.1%; in assay [17], 49.8%; in assay [18], 35.2%; in [19], 40.3%.
Take `Nc1nc(NC2CC2)cc(-c2cccc(Cl)c2Cl)n1`: the growth in assay [1] was 14.3%; in assay [2] it was 71.9%; in [3], 59.6%; in assay [4], 71.7%; in assay [5], 75.1%; in [6], 58.5%. Moreover, the growth is 62.3% in [8]; 28.4% in [9]; 14.3% in assay [10]; 74.2% in [11]; 70% in assay [12]; 87.1% in assay [13]. Also, the growth in assay [15] was 64.7%; in assay [16], 65.6%; in assay [17], 36.8%; in assay [18], 64.7%.
For `Cc1ccc(Nc2cc(Cl)c([N+](=O)[O-])cc2[N+](=O)[O-])cc1`, the growth in assay [1] is 28.3%; in assay [2] it was 102%; in [3] it was 24.6%; in assay [4] it was 77.7%; in assay [20] it was 15.5%; in [5], 26%. Further, the growth is 32.8% in assay [6]; 4.96% (active) in [10]; 26.8% in assay [12]; 46.3% in [13]; 83.5% in [15]; 27.7% in assay [16]. Also, the growth in assay [17] was 0.375% (active); in [18], 92.1%.
`COc1ccccc1CNCCCN1C(=O)c2ccc3c4c(ccc(c24)C1=O)C(=O)N(CCCNCCCN)C3=O`: the growth in assay [1] was -47.3% (active); in assay [2] it was 34.7%; in assay [3], -56.8% (active); in [4], 23.3%; in assay [5] it was 9.16% (active); in [6], 31.9%. The growth in assay [7] was 14.9%; in [8] it was 7.88% (active); in assay [9] it was -24.5% (active); in assay [10], 10%; in assay [11], 17.5%; in assay [12] it was -24.4% (active). The growth was 37.9% in [13]; -99.3% (active) in assay [14]; 34.7% in assay [15]; -2.92% (active) in assay [16]; -19.3% (active) in assay [17]; 30.7% in [18]. Further, the growth in assay [19] is 33.7%.
Turning to `O=C(N/N=C\c1cc(Br)ccc1O)c1ccncc1`, the growth in assay [1] is 31.4%; in [2], 29.6%; in assay [3], 46.5%; in assay [4], 23.4%; in assay [5] it was 27.3%; in assay [6], 24.7%. The growth in assay [7] is 74.1%; in assay [8], 8.77% (active); in assay [9], -10.7% (active); in assay [10], 14.2%; in [11] it was 36.9%; in [12] it was 27.5%. For the same molecule, the growth is 54.8% in assay [13]; 36.8% in [14]; 38.3% in [15]; 25.2% in [16]; 25.1% in assay [17]; 76.5% in [18]. The growth in [19] was 12.4%.
